Compound activity (PubChem)
NS1 function inh – influenza NS1 inhibition | hit rate 0.4% among 270,000 | Potency, µM (top dose mostly 46.1 µM) | AID 2326; note: actives are rising curves; nearly all actives have a fitted effect of over 50% in size
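In this qHTS, NS1 from influenza A is expressed in budding yeast, where it slows growth. Cells are switched from glucose to 2% galactose medium (pH 6.0, -URA), treated with compound, and growth recovery is read at OD600.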
SARS PLP yeast – SARS-CoV PLP inhibition in yeast; S. cerevisiae expressing SARS-CoV PLpro, growth rescue; Potency, µM (top dose mostly 32.9 µM), hits mostly activators; hit rate 0.19% among 330,000; AID 485353; note: nearly all actives have a fitted effect of over 55% in size
Pf growth 96h – P. falciparum growth inhibition at 96 hour, primary screen for plastid delayed-death inhibitors | P. falciparum luciferase reporter growth, 96 h | Potency, µM (doses to about 28.7 µM), actives largely listed as inhibitors | hit rate 6.9% among 320,000 | AID 504834; active = well fitted inhibition curve with a large enough effect; inconclusive = small, poorly fitted or top-dose-only effect, or another doubt; inactive = no such curve, though single readings can be large or run the other way
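Delayed-death screen, second-generation endpoint: infected erythrocytes, 2% hematocrit, 0.05% parasitemia final; 96 hours at 37 C, 5% CO2; luciferase detection reagent; luminescence decrease equals reduced growth.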
Pf growth 48h – P. falciparum growth inhibition at 48 hours (one generation); P. falciparum luciferase growth in erythrocytes, 48 h; Potency, µM (top dose mostly 28.7 µM), most hits filed as inhibitors; hit rate 5.9% among 310,000; active = well fitted inhibition curve with a large enough effect; inconclusive = small, poorly fitted or top-dose-only effect, or another doubt; inactive = no such curve, though single readings can be large or run the other way
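Parasite viability was followed by luminescence of a genomically integrated firefly luciferase. Cultures held 0.1% parasitemia at 2% hematocrit (final), incubated under 5% CO2 at 37 C.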
Shiga toxin inh – inhibitors of Shiga toxin in Vero cells. Vero cells, Shiga toxin protein synthesis inhibition reporter. hit rate 9.2% among 290,000. inhibition, % at 38.7 µM; in the data active = inhibition mostly above about 28%, no sharp cut-off; inactive = mostly below about 43%
Cycloheximide cs – counter-screen for Shiga toxin inhibitors: cycloheximide protein synthesis inhibition | cell reporter, cycloheximide protein synthesis inhibition counterscreen | max response, % | hit rate 12% among 300,000 | AID 2314; in the data active = max response mostly above about 13%, no sharp cut-off; inactive = mostly below about 14%; note: read at 38.3 µM for the half of the compounds with a filed dose
Hits are given with their value; . = inactive; ? = inconclusive; / = not tested or not shown; [ ] = dose if it differs, or a comment. A selection: hits, their analogues and other compounds. The true share with any hit is near 21%. Unless noted, calls come from the whole dose curve.

SMILES	NS1 function inh	SARS PLP yeast	Pf growth 96h	Pf growth 48h	Shiga toxin inh	Cycloheximide cs
COc1ccccc1N1CCN(C(=O)c2cc3c(s2)CCCCC3)CC1	.	.	?	?	.	.
Clc1nnc(Cl)c2c1ncn2Cc1ccccc1	.	.	?	?	.	.
COc1cc(SC)ccc1C(=O)NC1CCCCC1	.	.	.	.	.	36
O=C(NCC(=O)N(Cc1ccccc1)C(C(=O)NC1CCCC1)c1ccco1)c1ccco1 (stereo not given)	.	.	5.2µM	.	.	.
CC(=O)NC(CC(=O)NNC(=O)c1cccs1)c1ccccc1 (stereo not given)	/	.	.	.	/	/
Cc1nc(SCC(=O)Nc2ccc(CN3CCCC3)cc2)c2c(C)c(C)sc2n1	/	.	13.1µM	9.28µM	/	/
Cc1ccc2nc(NC(=O)C3CCN(c4ncnc5sc(C)c(C)c45)CC3)sc2c1	.	.	?	.	.	18
COc1ccc(C2SCC(=O)N2c2ccc(OC)cc2)cc1 (stereo not given)	.	.	.	.	.	.
CC1CC(C)CN(S(=O)(=O)c2ccc(NC(=O)C3CC(=O)N(Cc4ccccc4)C3)cc2)C1 (stereo not given)	.	.	?	?	.	.
COc1cc2nc(/C=C/c3cc(OC)c(OC)c(OC)c3)sc2cc1SC	.	.	.	2.6µM	.	.
CCN(CC)Cc1cc(NC2=NS(=O)(=O)c3ccccc32)ccc1OC(=O)c1ccccc1	.	.	9.3µM	?	.	.
COC(=O)c1ccc(N2NC(=O)/C(=C/c3cc(OC)c(OC)c(OC)c3)C2=O)cc1	.	.	.	?	.	.
Cn1c(-c2ccc(=O)[nH]c2)nc2ccccc21	.	.	?	?	.	.
O=C(C1=C[C@@H](c2csc3ccccc23)C[C@@H](OCc2ccc(CO)cc2)O1)N1CCN(Cc2ccc3c(c2)OCO3)CC1	.	.	5.22µM	?	.	.
COC(=O)c1sc(NC(=S)NC(=O)c2ccccc2C)nc1C	.	.	?	.	.	.
CCOC(OCC)P(=O)(c1ccccc1)c1ccccc1	.	.	12µM	.	.	.
Cc1ccc(C(=O)N/N=C/C=C/c2ccccc2)o1	/	.	.	.	119	.
COC(=O)CS(=O)(=O)c1ccc(C)cc1	.	.	.	.	.	.
C/C(=N\NC(=O)c1cnccn1)c1ccc([N+](=O)[O-])cc1	.	.	.	.	.	20.0
O=C(CSc1nnc(NC(=O)c2ccccc2F)s1)NC1CC1	.	.	.	.	.	.
COc1ccc(CCNC(=O)c2c([S-])n(-c3ccc(C)cc3)c3cccc[n+]23)cc1	.	.	10µM	?	.	.
CCOc1ccc(NC(=O)NC(C)CC)cc1 (stereo not given)	/	.	9.28µM	.	42.2	40.0
CCOC(=O)CSc1nc(Nc2ccc3c(c2)OCO3)c2ccccc2n1	.	.	8.28µM	8.28µM	.	.
Cc1cc(C(=O)OCC(=O)NCc2ccco2)c(C)o1	/	.	.	.	.	.
COc1ccccc1-c1c(C)nn2c(N)c(-c3ccccc3)cnc12	.	.	.	.	66.8	38.8
SMILES	NS1 function inh	SARS PLP yeast	Pf growth 96h	Pf growth 48h	Shiga toxin inh	Cycloheximide cs
O=C(Nc1cccc(F)c1)Nc1ccc2c(c1)C(=O)OC2	?	.	.	.	.	.
N/C(=N\OC(=O)Cc1ccc(-c2ccccc2)cc1)c1cccnc1	.	.	.	.	.	.
CC(=O)Nc1ccc(CNc2ncnc3ccc(-c4c(C)noc4C)cc23)cc1	/	.	?	?	.	.
Cc1ccccc1C(=O)Nc1ccc(C(=O)N/N=C/c2ccc(O)c(Br)c2)cc1	.	.	.	?	.	.
Cc1cc(NC(=O)COC(=O)C2CC(=O)N(c3cccc(Cl)c3)C2)no1 (stereo not given)	.	.	.	.	.	.
N/C(=N\OC(=O)c1ccco1)c1ccc(Br)cc1	.	.	.	.	95	39
CC1CCCN(CCCNC(=O)c2cn(C)c3ccc(S(=O)(=O)N(C)C4CCCCC4)cc3c2=O)C1 (stereo not given)	.	.	.	13µM	.	.
CCN(CC)S(=O)(=O)c1ccc(C(=O)NCc2cccs2)cc1	.	/	.	.	.	.
CC(C)(C)c1ccc(SCCc2cccnc2)cc1	.	.	.	.	110.4	43.8
CCCN(CCC)[C@@H]1CCc2cccc(O)c2C1	.	.	4.1µM	5.2µM	.	.
Cc1onc(C(=O)Nc2c(C)n(C)n(-c3ccccc3)c2=O)c1[N+](=O)[O-]	?	.	.	.	.	.
Cn1c2cc(B(O)O)sc2c2cnn(Cc3c(F)cccc3Cl)c(=O)c21	/	.	10µM	13µM	/	/
COc1ccc(NC(=O)CN(C)C(=O)c2ccc3[nH]c4c(c3c2)CC(C)CC4)cc1 (stereo not given)	/	.	.	.	/	/
COc1cccc(CN2CCNC(=O)C2CC(=O)N(C)C2CCOCC2)c1OC (stereo not given)	.	.	.	.	.	.
Brc1ccc(CNc2ccc3ncccc3c2)cc1	.	.	.	.	41.5	29.8
CC(=O)N1CCC(N(CCN2CCOCC2)C(=S)Nc2cc(C)ccc2C)CC1	.	.	?	.	.	.
CCOc1ccc(NC(=O)CN(C)Cc2ccc3c(c2)OCO3)cc1S(=O)(=O)N1CCCC1	/	.	3.29µM	?	/	/
O=C(N/C=C/c1ccccc1)c1ccccc1	/	.	.	?	/	/
Cc1nc2oc3ccccc3c(=O)c2cc1C(=O)O	.	.	.	.	.	.
c1ccc(CN2CCC3(CC2)Nc2ccccc2S3)cc1	.	.	.	.	.	.
COc1cc(OC)cc(C(=O)Nc2nc(CC(=O)NCc3ccccc3OC)cs2)c1	/	.	?	?	/	/
Cc1oc(-c2ccccc2F)nc1CS(=O)CC(=O)NCc1ccc(F)cc1 (stereo not given)	.	.	2.94µM	.	.	.
CCOC(=O)c1cccc(NC(=O)/C=C/c2cccc([N+](=O)[O-])c2)c1	.	.	.	.	.	.
COc1cccc(C(=O)c2c[nH]c(C(=O)NCc3cccs3)c2)c1	.	.	?	.	.	16
N/C(=N\OC(=O)CCCc1ccccc1)c1cccnc1	.	.	.	.	40	21
COc1ccc(NC(=O)CN2CCC(NC(=O)c3ccco3)CC2)c([N+](=O)[O-])c1	.	.	.	?	.	.
CC(=O)NC1=C(C#N)C(c2ccccc2)c2c(ccc3ccccc23)O1 (stereo not given)	.	.	?	/	.	.
